Test results as given in PubChem BioAssay (NCI).
About 83,000 compounds went through this panel and 20% of them were active in at least one assay; those are over-represented in the sample as a whole.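 48-hour exposure, single concentration, 96-well plates; percent growth endpoint where 0 means no net growth. Active: below 10.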

What was measured:
Test in all cases: NCI-60 one-dose screen, 48 h (100 = growth as untreated, 0 = no growth, -100 = all killed)
Details in all cases: 10 µM unless noted
NCI-H23 lung = system: NCI-H23 lung
NCI-H226 lung = system: NCI-H226 lung
NCI-H322M lung = system: NCI-H322M lung
HOP-62 NSCLC = system: HOP-62 NSCLC
NCI-H460 lung = system: NCI-H460 lung
NCI-H522 lung = system: NCI-H522 lung
A549/ATCC NSCLC = system: A549/ATCC NSCLC
786-0 renal = system: 786-0 renal
COLO 205 colon = system: COLO 205 colon
DU-145 prostate = system: DU-145 prostate
K-562 leukemia = system: K-562 leukemia
MALME-3M melanoma = system: MALME-3M melanoma
MDA-MB-231 breast = system: MDA-MB-231 breast
RXF 393 renal = system: RXF 393 renal
SF-268 CNS = system: SF-268 CNS
SF-295 CNS = system: SF-295 CNS
SF-539 CNS = system: SF-539 CNS
UACC-257 melanoma = system: UACC-257 melanoma
M14 melanoma = system: M14 melanoma
HCT-15 colon = system: HCT-15 colon

Measured: growth

Cc1cc(=O)n2n1-c1ccc(Cl)cc1NC(=O)C2
inactive: NCI-H23 lung 109% | NCI-H226 lung 93.9% | NCI-H322M lung 85.6% | HOP-62 NSCLC 104% | NCI-H460 lung 112% | NCI-H522 lung 96.2% | A549/ATCC NSCLC 100% | 786-0 renal 108% | COLO 205 colon 115% | DU-145 prostate 111% | K-562 leukemia 104% | MALME-3M melanoma 103% | MDA-MB-231 breast 122% | RXF 393 renal 104% | SF-268 CNS 109% | SF-295 CNS 98.2% | SF-539 CNS 99% | UACC-257 melanoma 89% | M14 melanoma 115% | HCT-15 colon 101%

CCOc1cccc(C2CC(=O)Nc3cc4c(cc32)OCO4)c1 (stereo not given)
inactive: NCI-H23 lung 77.9% | NCI-H226 lung 65% | NCI-H322M lung 91.1% | HOP-62 NSCLC 87% | NCI-H460 lung 94.2% | NCI-H522 lung 66.5% | A549/ATCC NSCLC 94.2% | 786-0 renal 93.4% | COLO 205 colon 96.8% | DU-145 prostate 94.5% | K-562 leukemia 48.2% | MALME-3M melanoma 83.4% | MDA-MB-231 breast 111% | RXF 393 renal 78.8% | SF-268 CNS 89.4% | SF-295 CNS 76% | SF-539 CNS 91.7% | UACC-257 melanoma 94.5% | M14 melanoma 102% | HCT-15 colon 77.3%

CC(CCC(=O)O)(NC(=O)c1ccc([N+](=O)[O-])cc1)C(=O)O (stereo not given)
inactive: NCI-H23 lung 98.4% | NCI-H226 lung 111% | NCI-H322M lung 107% | HOP-62 NSCLC 92.8% | NCI-H460 lung 107% | NCI-H522 lung 106% | A549/ATCC NSCLC 107% | 786-0 renal 105% | COLO 205 colon 107% | DU-145 prostate 104% | K-562 leukemia 99% | MALME-3M melanoma 106% | MDA-MB-231 breast 113% | RXF 393 renal 115% | SF-268 CNS 104% | SF-295 CNS 106% | SF-539 CNS 105% | UACC-257 melanoma 99.4% | M14 melanoma 102% | HCT-15 colon 113%

O=C(CCc1nnc(Cn2ccnc2)o1)c1nc2ccccc2[nH]1
inactive: NCI-H23 lung 102% | NCI-H226 lung 115% | NCI-H322M lung 92.9% | HOP-62 NSCLC 102% | NCI-H460 lung 116% | NCI-H522 lung 98.4% | A549/ATCC NSCLC 103% | 786-0 renal 105% | COLO 205 colon 119% | DU-145 prostate 108% | K-562 leukemia 101% | MALME-3M melanoma 77.8% | MDA-MB-231 breast 89.7% | RXF 393 renal 124% | SF-268 CNS 111% | SF-295 CNS 111% | SF-539 CNS 100% | UACC-257 melanoma 114% | M14 melanoma 105% | HCT-15 colon 100%

N=C(N)/N=C(\CCc1nc2ccccc2[nH]1)c1nc2ccccc2[nH]1
inactive: NCI-H23 lung 91.6% | NCI-H226 lung 93.4% | NCI-H322M lung 118% | HOP-62 NSCLC 97% | NCI-H460 lung 114% | NCI-H522 lung 96% | A549/ATCC NSCLC 102% | 786-0 renal 107% | COLO 205 colon 103% | DU-145 prostate 111% | K-562 leukemia 98.4% | MALME-3M melanoma 96.9% | MDA-MB-231 breast 100% | RXF 393 renal 116% | SF-268 CNS 112% | SF-295 CNS 120% | SF-539 CNS 97.1% | UACC-257 melanoma 109% | M14 melanoma 96.4% | HCT-15 colon 106%

COc1ccc(Cn2cc3c(c2-c2ccccc2)CCc2cncnc2-3)cc1
inactive: NCI-H23 lung 69.9% | NCI-H226 lung 72.1% | NCI-H322M lung 110% | HOP-62 NSCLC 61.1% | NCI-H460 lung 27% | NCI-H522 lung 26.1% | A549/ATCC NSCLC 46.6% | 786-0 renal 57.3% | COLO 205 colon 45.5% | DU-145 prostate 72.9% | K-562 leukemia 22.1% | MALME-3M melanoma 26.9% | MDA-MB-231 breast 50% | RXF 393 renal 55.3% | SF-268 CNS 63.1% | SF-295 CNS 24.3% | SF-539 CNS 59.7% | UACC-257 melanoma 74.9% | M14 melanoma 24.5% | HCT-15 colon 45.3%

CCc1[nH]nc(-c2ccc(OC)cc2)c1-c1ccccc1OCCN(CC)CC
inactive: NCI-H23 lung 91.4% | NCI-H226 lung 94.9% | NCI-H322M lung 97.7% | HOP-62 NSCLC 84.6% | NCI-H460 lung 103% | NCI-H522 lung 114% | A549/ATCC NSCLC 93.2% | 786-0 renal 74.7% | COLO 205 colon 77% | DU-145 prostate 102% | K-562 leukemia 88.4% | MALME-3M melanoma 95.5% | MDA-MB-231 breast 99.2% | RXF 393 renal 79.3% | SF-268 CNS 89% | SF-295 CNS 85.7% | SF-539 CNS 99% | UACC-257 melanoma 97.9% | M14 melanoma 87.1% | HCT-15 colon 105%

COc1cc2c(c(OC)c1OC)CCc1cnoc1-2
inactive: NCI-H23 lung 104% | NCI-H226 lung 102% | NCI-H322M lung 107% | HOP-62 NSCLC 156% | NCI-H460 lung 106% | NCI-H522 lung 102% | A549/ATCC NSCLC 103% | 786-0 renal 155% | COLO 205 colon 134% | DU-145 prostate 116% | K-562 leukemia 99.8% | MALME-3M melanoma 100% | MDA-MB-231 breast 107% | RXF 393 renal 121% | SF-268 CNS 109% | SF-295 CNS 108% | SF-539 CNS 100% | UACC-257 melanoma 103% | M14 melanoma 122% | HCT-15 colon 102%
